CCHF vOTU inh: blocks the CCHF virus ovarian tumor domain protease | CCHFV vOTU protease, Pep-AMC fluorescence | inhibition, % at 11.5 µM | hit rate 0.55% among 370,000 | AID 651958
GDH-TPI counter: inhibits GDH-TPI coupling enzymes, artifact for Mtb FBA screen | GDH-TPI coupled enzyme counterscreen, NADH absorbance | inhibition, % at 4.8 µM | hit rate 1.2% among 360,000 | AID 588335
Mtb FBA inh: inhibitors of M. tuberculosis fructose-bisphosphate aldolase. hit rate 2.3% among 360,000. inhibition, % at 1 µM. purified M. tuberculosis FBA, fluorescence read-out. P9WQA3. AID 588726; in the data active = inhibition above about 27%
Target sequence (P9WQA3 whole entry, looked up): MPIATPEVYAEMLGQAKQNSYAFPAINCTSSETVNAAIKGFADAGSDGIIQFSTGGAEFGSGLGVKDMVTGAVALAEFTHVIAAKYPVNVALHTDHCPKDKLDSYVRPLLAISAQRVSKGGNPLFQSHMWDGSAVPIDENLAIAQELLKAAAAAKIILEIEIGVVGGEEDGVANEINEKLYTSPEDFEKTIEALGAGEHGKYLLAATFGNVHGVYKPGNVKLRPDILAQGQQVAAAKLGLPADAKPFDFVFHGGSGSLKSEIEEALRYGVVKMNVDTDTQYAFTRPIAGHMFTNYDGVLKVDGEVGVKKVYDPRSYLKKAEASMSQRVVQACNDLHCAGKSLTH
BH1578 lux ind: induces V. cholerae light production without autoinducers. V. cholerae BH1578 lux reporter, luminescence, 6 h. activation, % at 18.7 µM. hit rate 0.16% among 350,000; in the data active = activation mostly above about 9.7%, no sharp cut-off
Each line names hits and unclear results; the compound was inactive in the other large screens; ! = a repeat was not active. In the library only some 3.9% were active in any assay of this set; here they are far more common. Rule as the data show it, unless noted: active = inhibition above about 30%; inactive = the rest.

O=C(Nc1cccc(/C=C/c2nc3ccccc3c(=O)[nH]2)c1)c1ccccc1Cl	GDH-TPI counter 49
O=C(Oc1ccc2c3c(c(=O)oc2c1)CCC3)c1ccco1	Mtb FBA inh active
COc1ccc2cc(CN(CC3CCCO3)S(=O)(=O)c3ccccc3Cl)c(=O)[nH]c2c1 (centres undefined)	GDH-TPI counter 32
Cc1cccc(/C=C\c2nc3ccccc3c(=O)[nH]2)c1	GDH-TPI counter 31
OC[C@H]1O[C@@H](Oc2ccc(O)cc2)[C@H](O)[C@@H](O)[C@@H]1O	none
O=C(N/N=C\C=C\c1ccc2c(c1)OCO2)C1COc2cc3ccccc3cc2O1 (centres undefined)	GDH-TPI counter 49
Cc1ccsc1/C=N/NC(=O)c1ccccn1	GDH-TPI counter 39
CCCCn1nc2cc(C(=O)NCc3cc(C(F)(F)F)cc(C(F)(F)F)c3)ccc2c1OCC	none
COc1cc(OC)cc(-c2c(C#Cc3ccsc3)c3cc(-c4ccc(OC)c(F)c4)ccc3n2C)c1	GDH-TPI counter 32.3
Cc1cc(=O)oc2cc(OCC(=O)c3ccccc3)ccc12	none
Cc1ccccc1C(=O)Nc1cccc(NC(=O)c2ccc(-c3ccc(Br)cc3)o2)c1	GDH-TPI counter 34
Cc1cc(C(=O)N/N=C/C=C/c2ccc3c(c2)OCO3)n[nH]1	GDH-TPI counter 50
CCc1nn2c(=O)cc(CSCC(=O)Nc3ccccc3F)nc2s1	none (no result: CCHF vOTU inh)
NC(=O)N/N=C/c1ccc(-c2cccc(C(F)(F)F)c2)o1	none
CSc1nc2nccc(-c3ccc(Cl)cc3)n2n1	none
CCN(CC)c1ccc(C(=O)n2cnc3ccccc32)cc1	GDH-TPI counter 40
C(=NN=Cc1c[nH]c2ccccc12)c1c[nH]c2ccccc12	GDH-TPI counter 40.7
Cn1c(=O)n(C)c2cc(/C=N/N=C3/NC(=O)C(CC(=O)O)S3)ccc21 (centres undefined)	GDH-TPI counter 38.0
CC1=CSC2=NC(=O)/C(=C\c3cccn3-c3ccc([N+](=O)[O-])cc3)C(=N)N12	none
Cc1nc(NC(=O)c2oc3ccccc3c2C)sc1C(=O)N(C)C	GDH-TPI counter 32.4
CCOC(=O)[C@H]1[C@H]2COc3ccc(C)cc3[C@@H]2N2C(=O)CN(C)C(=O)[C@@]12C	none
Cc1ccc(OC(=S)Nc2ccccc2)c(C)c1	none
COc1ccc(/C=C2\SC(=O)N(CCC(=O)N3CCCCC3CCO)C2=O)cc1 (centres undefined)	GDH-TPI counter 40
CCc1ccc2nc(SCC(=O)Nc3nnc(C)s3)c(C)cc2c1	none
COCCNC(=S)N/N=C(\C)c1ccc(Cl)s1	GDH-TPI counter 45
N#CCCN1CCN(C(=S)c2ccc(-c3ccc(Cl)c(Cl)c3)o2)CC1	none
CCC1S/C(=N/N=C/c2ccco2)N(Cc2ccccc2C)C1=O (centres undefined)	none
CCOc1ccc(-c2cc(NC(=O)c3c(F)cccc3F)c(C(=O)O)s2)cc1	GDH-TPI counter 32
COc1cccc(-n2c(N)c(C(=O)Nc3c(C)n(C)n(-c4ccccc4)c3=O)c3nc4ccccc4nc32)c1	GDH-TPI counter 36.5
Cc1ccc(/C=N/NC(=O)C(O)c2ccccc2)o1 (centres undefined)	GDH-TPI counter 31
Cc1cc(N2CCOCC2)nc2ccc(NC(=S)NCCC(C)C)cc12	Mtb FBA inh 28
O=C(Nc1nc2cc3c(cc2s1)OCO3)c1ccco1	GDH-TPI counter 35
Cc1ccc(C2(SCC(N)C(=O)O)c3ccccc3-c3ccccc32)cc1 (centres undefined)	none
Cc1cc(OC(=O)c2cccs2)c2c3c(c(=O)oc2c1)CCCC3	none
COCCN(C(=O)CSc1nnc(-c2ccc(C)c(C)c2)o1)c1c(N)n(CC(C)C)c(=O)[nH]c1=O	none
Cc1ccccc1-n1cc(CNC(=O)CCc2nnc(CCc3ccccc3)o2)cn1	none
COC(=O)C1=CNC=C(C(=O)OC)C1c1ccc(C(=O)OC)cc1	Mtb FBA inh 115.4 (no result: BH1578 lux ind)
CC(C)Oc1ccc(C(=O)N/N=C/c2ccc(-c3ccc(S(=O)(=O)Nc4ncccn4)cc3)o2)cc1	GDH-TPI counter 49.5, Mtb FBA inh 30.9
CCSc1nnc(NC(=O)c2ccc(F)c(S(=O)(=O)N3CCOCC3)c2)s1	none
COc1ccccc1NC(=O)COC(=O)c1cc2ccccc2cc1O	none
COC(=O)C(C)Oc1ccc2cc(-c3ccccc3)c(=O)oc2c1 (centres undefined)	Mtb FBA inh active
COc1ccc(/C=N/NC2=NS(=O)(=O)c3ccccc32)cc1OC	GDH-TPI counter 35
COc1cc([N+](=O)[O-])cc(/C=N/NC(=O)C(C)Nc2ccccc2C)c1O (centres undefined)	none
O=c1c(-c2nc3ccccc3s2)cccn1Cc1ccc(Cl)cc1	Mtb FBA inh 142
CCOC(=O)c1ccc2nc(C(F)(F)F)[nH]c(=O)c2c1	Mtb FBA inh 42.0
COc1ccc(OC)c(-n2c(-c3ccc(S(C)(=O)=O)cc3)cc(C=O)c2C)c1	none
COc1ccc(S(=O)(=O)/N=C2/NC(=O)/C(=C\c3cc(OC)c(OC)cc3[N+](=O)[O-])S2)cc1	none
COCCCNC(=O)c1c(N)n(/N=C/c2cccs2)c2nc3ccccc3nc12	none
CCOc1ccccc1NCc1nnc(-c2ccccc2)o1	none
CC(C)(C)C(=O)Nc1cccc(-c2nc3ccccc3[nH]2)c1	none
COc1cc(/C=N/NC(=O)c2cccnc2)cc(Br)c1O	GDH-TPI counter 44
Cc1cccc(C2=NN(c3ccc(Br)cc3)[C@@H](C(=O)N3CCOC3=O)[C@@H]2c2ccccc2)c1	Mtb FBA inh 28 (no result: CCHF vOTU inh)
COc1cccc(C(=O)C2CCCN(C(=O)c3ccccn3)C2)c1 (centres undefined)	none
CCCCNC(=O)C(NC(=O)c1cccc2ccccc12)C(=O)c1ccccc1 (centres undefined)	none (no result: GDH-TPI counter, BH1578 lux ind)
COc1ccccc1C(=O)N/C(=C\c1cn(C)c2ccccc12)C(=O)NCCCN1CCOCC1	GDH-TPI counter 36
COc1ccc(/C=C/C(=O)NC(=S)NNC(=O)Cc2cccs2)cc1	GDH-TPI counter 41
O=C1c2cccc3cc([N+](=O)[O-])cc(c23)C(=O)N1/N=C/c1ccc(O)cc1O	GDH-TPI counter 55.7
CC(C)(C)OC(=O)N/N=C/c1cccc([N+](=O)[O-])c1	none
COc1ccccc1Oc1c(C)oc2c(CN3CCN(C)CC3)c(O)ccc2c1=O	none (no result: GDH-TPI counter, Mtb FBA inh, BH1578 lux ind)
COc1ccccc1CN(C)CC(=O)Nc1ccc(Cl)cc1C(F)(F)F	none
COc1ccc(/C=N/NC(=O)c2ccc3ccccc3c2)cc1OS(=O)(=O)c1ccc(NC(C)=O)cc1	GDH-TPI counter 36
O=C(CC(=O)c1ccccc1)Nc1ccc2c(c1)OCCO2	none
N#CCC(=O)N/N=C/c1ccc(Cl)cc1	none
CCN(C(=O)COC(=O)/C(C#N)=C/c1cc(C)n(CCOC)c1C)c1c(N)n(Cc2ccccc2)c(=O)[nH]c1=O	GDH-TPI counter 37
CC(=O)NCCn1c(SCC(=O)OCc2ccccc2)nc2ccccc2c1=O	none
O=C(OCc1ccccc1Cl)c1cccnc1Cl	none
NC(=O)N/N=C/c1ccc(-c2ccc(S(=O)(=O)Nc3ncccn3)cc2)o1	GDH-TPI counter 37.0
C[C@@H]1COc2cccc(N(C)CCO)c2S(=O)(=O)N1	none (no result: GDH-TPI counter, Mtb FBA inh, BH1578 lux ind)
Cc1c(C)c2cc(Cl)c(OCC(=O)N3C[C@H]4C[C@@H](C3)c3cccc(=O)n3C4)cc2oc1=O	none
O=C(Nc1ccccc1)N1CC=C(c2ccc(F)cc2)CC1	none
CCc1nn2c(N)c(/C=C3\C=Nc4ccccc43)c(=O)nc2s1	GDH-TPI counter 33.3!
CCCNC(=S)Nc1cc2oc3ccccc3c2cc1OC	none
CCc1nc(-c2ccc(C)nc2OC)no1	none
CCOC=C1C(=O)N(C(C)=O)c2cc(OC)c(OC)cc21	none
